The results in this text go back to PubChem BioAssay (NCI).

Compounds without any hit were thinned out: in the full panel of roughly 83,000, 20% have a hit.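 Compound tested at a single concentration for 48 hours in 96-well plates; a percent growth value below 10 was scored as active.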 Values without a mark were called inactive. Active and inactive are the calls of the source.

Common to all, as to assay: NCI-60 one-dose screen, 48 h (100 = growth as untreated, 0 = no growth, -100 = all killed)
Holding throughout (conditions): 10 µM unless noted

Assay [1] concerns NCI-H23 lung.
Assay [2] relates to NCI-H226 lung.
For assay [3], the system named is NCI-H322M lung.
The subject of assay [4] is HOP-62 NSCLC.
Assay [5] has as its system NCI-H460 lung.
The test system of assay [6] is HOP-92 NSCLC.
For assay [7], the system named is NCI-H522 lung.
Assay [8] concerns A549/ATCC NSCLC.
Assay [9] relates to 786-0 renal.
Assay [10] relates to COLO 205 colon.

For the molecule `Cc1cc(C(=O)CSc2nc3ccccc3c(=O)[nH]2)c(C)n1C`, the growth in [1] is 97.7%; in assay [2], 97.8%; in [3], 100%; in assay [4], 93.5%; in assay [5], 113%; in [6], 73.1%. Further, the growth was 98.9% in [7], 43.2% in assay [8], 91.9% in assay [9] and 109% in assay [10].
On to `COc1ccc(-c2cn[nH]c2-c2cc(OC)c3c(c2)OCO3)cc1`, for which the growth is 18.3% in assay [1]; 47.7% in assay [2]; 15% in [3]; 22.1% in [4]; 8.74% (active) in [5]; 33.4% in assay [6]. Besides, the growth in assay [7] was -43.9% (active); in [8] it was 19.8%; in [9], 26%; in [10], -44.2% (active).
In the case of `CN(C)c1ccc(/C=C\N=Nc2ccc(Br)cc2)cc1`, the growth is 79.8% in assay [1]; 79.7% in [2]; 77.9% in assay [3]; 95.1% in assay [4]; 51.2% in assay [5]; 76.1% in assay [6]. Besides, the growth is 37.9% in [7], 58.7% in assay [8], 57.3% in [9] and 82.1% in [10].
Consider `N#Cc1c(NC(=O)c2ccc([N+](=O)[O-])o2)[n+]([O-])c2cc(F)c(F)cc2[n+]1[O-]`, for which the growth in [1] was 99%; in assay [2], 108%; in assay [3], 119%; in assay [4] it was 123%; in assay [5] it was 110%; in assay [6], 96.6%. Besides, the growth is 101% in [7], 116% in [8], 110% in [9] and 132% in assay [10].
Regarding `COc1ccc(C2=NN(c3ccc(S(N)(=O)=O)cc3)C(c3cn(-c4ccccc4)nc3-c3ccc(Cl)cc3)C2)cc1` (stereo not given), the growth is 93.9% in [1]; 101% in [2]; 94.4% in assay [3]; 95.3% in assay [4]; 89% in assay [5]; 110% in assay [6]. Further, the growth in assay [7] was 71.1%; in assay [8] it was 74.6%; in [9] it was 105%; in [10], 93.7%.
For `COc1cc(/C=C2\C=C(c3ccc(F)cc3)N(Cc3ccccc3)C2=O)cc(OC)c1OC`, the growth was 62.6% in assay [1]; 56.7% in assay [2]; 61.4% in assay [3]; 108% in assay [4]; 66.4% in [5]; 35% in assay [6]. For the same molecule, the growth in [7] is 90.6%; in assay [8] it was 56.4%; in assay [9], 66.6%; in assay [10] it was 82.7%.
With `CSc1nc(-c2cc3ccccc3o2)cc(-c2ccc(Cl)cc2)c1C#N`, the growth in assay [1] was 44.8%; in [2] it was 39.1%; in assay [3], 82.2%; in assay [4], 69.8%; in [5], 24%; in assay [6] it was 10.3%. Further, the growth in [7] was 25.6%; in [8], 32%; in assay [9], 90.3%; in assay [10], 42.7%.
In the case of `O=C(Nc1cccc(Cl)c1)c1cc([N+](=O)[O-])ccc1O`, the growth in [1] was 25.8%; in [2], 68.2%; in assay [3] it was 43.9%; in assay [4] it was 44.2%; in assay [5], 54%; in assay [6], 8.95% (active). Also, the growth in assay [7] was -2.45% (active); in assay [8], 66.9%; in assay [9] it was 63.8%; in [10], 76.7%.
In the case of `CCCCC[C@@H]1Cc2cc(O)c(C(=O)O)c3c2[C@H](C[C@@]2(CCCO2)O3)O1`, the growth was 103% in assay [1]; 110% in [2]; 121% in assay [3]; 93.6% in assay [4]; 121% in assay [5]; 4.89% (active) in assay [6]. In addition, the growth is 89.7% in assay [7], 105% in [8], 103% in assay [9] and 112% in assay [10].
For the molecule `Nc1c(C(=O)Nc2cccc(Cl)c2Cl)sc2nc3c(cc12)C(=O)CCC3`, the growth in assay [1] is 76.1%; in [2], 87%; in assay [3], 76.7%; in assay [4] it was 95.3%; in assay [5], 20%; in [6] it was 91.5%. Also, the growth in assay [7] is 12.5%; in [8] it was 37.5%; in assay [9], 92.4%; in assay [10], 25.8%.
Regarding `COc1ccc(C(=O)/C=C/c2ccc(/C=C/c3cc(OC)c(OC)c(OC)c3)cc2)cc1`, the growth in assay [1] is 43.5%; in assay [2], 72.4%; in [3] it was 64.8%; in assay [4], 71%; in assay [5], 59.6%; in assay [6] it was 51.9%. The growth in assay [7] is 5.55% (active); in [8] it was 36.3%; in assay [9], 67.7%; in assay [10], 68.1%.
Turning to `CC(=O)Oc1cccc(OC(C)=O)c1OC(C)=O`, the growth was 111% in assay [1]; 97.8% in assay [2]; 99.7% in [3]; 92.1% in assay [4]; 110% in assay [5]; 106% in assay [6]. Also, the growth was 75.2% in assay [7], 72.6% in [8], 97.7% in assay [9] and 107% in assay [10].
`O=S(=O)(NCCCNc1cc(-c2cn(-c3ccccc3)nc2-c2cccc(O)c2)ccn1)c1ccc(C(F)(F)F)cc1`: the growth was 43.9% in assay [1]; 49.6% in assay [2]; 49.8% in assay [3]; 50.9% in assay [4]; 22.2% in assay [5]; 29% in assay [6]. For the same molecule, the growth in assay [7] was 69.7%; in [8], 35.1%; in [9], -8.06% (active); in assay [10] it was -57.3% (active).
For `COc1cc(NC(=O)CCl)ccc(=O)c1`, the growth was 53.7% in assay [1]; 122% in assay [2]; 86.4% in assay [3]; 113% in [4]; 77.4% in assay [5]; 79% in assay [6]. The growth in [7] was 17.2%; in [8], 84.5%; in assay [9], 106%; in assay [10] it was 82.6%.
On to `O=C(O)c1cccc([N+](=O)[O-])c1/C=C/c1ccccc1`, for which the growth is 102% in assay [1]; 96.9% in [2]; 90.5% in assay [3]; 92.6% in assay [4]; 103% in assay [5]; 112% in [6]. The growth in assay [7] is 116%; in assay [8] it was 104%; in assay [9], 98.1%; in assay [10] it was 98.9%.
Take `CC(C)CCN(CCCNc1c2c(nc3ccccc13)CCCC2)CCC(C)C`: the growth was 84.1% in [1]; 102% in assay [2]; 81.7% in [3]; 102% in [4]; 91% in assay [5]; 42.4% in [6]. For the same molecule, the growth in assay [7] was 103%; in assay [8] it was 94.1%; in assay [9], 77.6%; in assay [10], 61.7%.
For `CC1(C)OC2COC3(C(=O)O)OC(C)(C)OC3C2O1` (stereo not given), the growth in [1] is 97.8%; in assay [2], 99.9%; in [3], 98.6%; in assay [4], 91.2%; in assay [5], 103%; in [6], 98.3%. Besides, the growth was 90.2% in assay [7], 95.5% in assay [8], 104% in assay [9] and 98.8% in assay [10].
`COc1ccc(C2CC(c3cccs3)=NN2c2ccc(S(=O)(=O)NC(=O)NCc3cccc(OC)c3)cc2)cc1` (stereo not given): the growth is 97.6% in assay [1]; 110% in assay [2]; 102% in assay [3]; 81% in assay [4]; 109% in assay [5]; 87.1% in assay [6]. The growth in [7] was 87.3%; in [8], 5.45% (active); in assay [9], 101%; in assay [10], -63.5% (active).
As to `COc1ccc(/C=C\c2cc(OC)c(OC)c(OC)c2)c(NS(=O)(=O)c2ccc(C(C)(C)C)cc2)c1O`, the growth in assay [1] is 23.5%; in assay [2], 44.9%; in assay [3], 64%; in [4], 81.9%; in assay [5], 8.21% (active); in [6] it was 10.8%. The growth in assay [7] is -7.56% (active); in assay [8] it was 27.4%; in [9], 24.4%; in assay [10], 1.63% (active).
With `c1cc(-c2ccc3c(c2)OCO3)n2nccc2n1`, the growth in assay [1] is 104%; in [2], 83%; in assay [3] it was 99.3%; in assay [4], 108%; in [5], 101%; in [6] it was 83.9%. Further, the growth is 89.7% in assay [7], 99.2% in assay [8], 101% in assay [9] and 113% in assay [10].
Regarding `NS(=O)(=O)c1ccc(CN2C(=O)c3cccc4cccc(c34)C2=O)cc1`, the growth in [1] was 107%; in assay [2] it was 86.1%; in assay [3], 93%; in [4], 81.8%; in assay [5], 110%; in assay [6] it was 82.7%. The growth is 89.9% in [7], 92.1% in assay [8], 99.2% in assay [9] and 99.4% in assay [10].
Consider `O=C1CCCCN1CCCCC#Cc1ccccc1C#Cc1ccc([N+](=O)[O-])cc1`, for which the growth in [1] is 59%; in [2] it was 57.1%; in assay [3] it was 71%; in [4] it was 64.9%; in assay [5] it was 11.5%; in assay [6], 39.6%. The growth in assay [7] was 56.3%; in [8] it was 50.1%; in assay [9] it was 60.6%; in [10], 45.8%.
As for `COc1cc(NS(C)(=O)=O)ccc1Nc1c2ccc([N+](=O)[O-])cc2nc2c(C)cccc12`, the growth is -0.0901% (active) in assay [1]; -23.6% (active) in assay [2]; 39.6% in assay [3]; -2.67% (active) in assay [4]; -25.4% (active) in [5]; -23.8% (active) in assay [6]. Also, the growth in assay [7] is -25.8% (active); in assay [8], -35.8% (active); in assay [9] it was -3.37% (active); in assay [10] it was 25.3%.
As for `CCN(C(=O)c1cc2ccccc2[nH]1)[C@H]1CCC[C@@H](NCc2ccc(OC)cc2)C1`, the growth in assay [1] was 89.8%; in assay [2], 107%; in assay [3], 76.1%; in assay [4], 86.2%; in assay [5], 103%; in [6], 81%. Also, the growth in assay [7] is 95.6%; in [8], 98.7%; in assay [9], 97%; in assay [10], 87.6%.
`C=CCOc1cccc(/C=C/C(=O)c2sc(Nc3cccnc3)nc2C)c1`: the growth is 94.1% in assay [1]; 86.1% in assay [2]; 77.6% in assay [3]; 68.2% in assay [4]; 81.2% in assay [5]; 74.7% in [6]. The growth in assay [7] was 65.9%; in assay [8], 70.9%; in assay [9] it was 51.7%; in [10] it was 91.3%.
With `COc1ccc(C2=CC(c3ccc(Oc4ccnc5cc(Cl)ccc45)c(OC)c3)c3c(nc(OC)[nH]c3=O)N2)cc1` (stereo not given), the growth is 83.4% in [1]; 88.9% in assay [2]; 72.9% in assay [3]; 81.8% in assay [4]; 63.5% in assay [5]; 49.3% in [6]. For the same molecule, the growth in assay [7] is 75.7%; in assay [8] it was 65.5%; in assay [9] it was 80.3%; in [10] it was 102%.
Consider `OC1CC2c3ccccc3C1c1ccccc12` (stereo not given), for which the growth in assay [1] was 101%; in assay [2], 106%; in [3], 114%; in assay [4] it was 108%; in assay [5], 110%; in assay [6] it was 96.2%. The growth in assay [7] was 102%; in assay [8], 100%; in assay [9] it was 98.9%; in [10] it was 112%.
